Shown is part of a subset that was picked to be rich in hits.
Glioma ERSR ind: qHTS for Inducers of the Endoplasmic Reticulum Stress Response (ERSR) in Human Glioma: qHTS; 420,000 compounds, 0.02% hits; U87-MG GRP78 promoter luciferase reporter, 16 h; AID 602332, 2012; Potency, µM, hits mostly activators; further: series mostly up to about 76 µM; nearly all actives have a fitted effect of over 35% in size
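ERSR induction read as luciferase luminescence (Bright-Glo, 10 min at room temperature) in stably transfected human U87-MG glioma cells exposed to compounds for 16 h, using GRP78 as sensor.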
ALOX12 inh: Primary qHTS assay for inhibitors of human arachidonate 12S-lipoxygenase (ALOX12): Round 2. purified 12hLO, xylenol orange hydroperoxide absorbance. 580,000 compounds, 1.1% hits. Polyunsaturated fatty acid lipoxygenase ALOX12 (Homo sapiens), P18054. Potency, µM (highest dose often 108 µM), most hits filed as inhibitors. AID 1671190, 2021
Target sequence (P18054 whole entry, looked up): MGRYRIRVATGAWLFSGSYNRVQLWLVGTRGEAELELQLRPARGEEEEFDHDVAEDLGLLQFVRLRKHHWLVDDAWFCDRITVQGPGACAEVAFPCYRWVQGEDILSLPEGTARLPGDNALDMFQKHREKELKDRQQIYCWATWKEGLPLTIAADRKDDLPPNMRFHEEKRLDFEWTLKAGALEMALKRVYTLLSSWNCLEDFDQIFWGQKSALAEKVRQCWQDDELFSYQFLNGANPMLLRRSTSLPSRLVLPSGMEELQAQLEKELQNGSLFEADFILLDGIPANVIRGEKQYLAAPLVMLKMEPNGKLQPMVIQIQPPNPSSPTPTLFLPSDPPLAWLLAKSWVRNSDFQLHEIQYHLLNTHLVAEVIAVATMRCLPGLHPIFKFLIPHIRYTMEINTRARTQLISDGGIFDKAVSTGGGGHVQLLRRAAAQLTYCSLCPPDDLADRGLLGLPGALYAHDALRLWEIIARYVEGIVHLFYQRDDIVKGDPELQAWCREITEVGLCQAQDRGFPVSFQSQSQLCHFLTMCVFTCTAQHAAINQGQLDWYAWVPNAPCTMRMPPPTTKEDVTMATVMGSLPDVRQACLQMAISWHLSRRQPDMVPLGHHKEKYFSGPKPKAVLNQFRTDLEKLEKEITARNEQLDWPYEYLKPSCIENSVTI
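Hydroperoxide product was detected by ferrous iron/xylenol orange as the 573 to 405 nm absorbance ratio. Arachidonic acid at 40 uM (final) was turned over for 30 min at room temperature by 150 nM human 12hLO, pH 7.0 Hepes buffer, after 15 min compound preincubation.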
Sfp PPTase inh: qHTS Assay for Inhibitors of Bacillus subtilis Sfp phosphopantetheinyl transferase (PPTase). Potency, µM, usual class: inhibitors. 310,000 compounds, 3.5% hits. AID 1490, 2009. Biochemical Sfp PPTase activity, qHTS. 4'-phosphopantetheinyl transferase ffp (Bacillus subtilis), Q9F4F7;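 further: the enzyme is Sfp with the accession as filed and its product quenches rhodamine fluorescence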
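Sfp 15 nM + cpd, 15 min RT; start w/ rhodamine-CoA 5 uM, BHQ-2-YbbR 12.5 uM (final); 50 mM Hepes pH 7.6, 10 mM MgCl2, 0.01% NP-40, 0.01% BSA; read 525/598 nm at 0 and 30 min.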
G9a block: qHTS Assay for Inhibitors of Histone Lysine Methyltransferase G9a; G9a H3K9 monomethylation, AlphaScreen, 2 h; Potency, µM (titrated, usually from 102 µM), most hits filed as inhibitors; 350,000 compounds, 8.8% hits; further: nearly all actives have a fitted effect of over 75% in size
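G9a (20 nM) was preincubated 15 min with compound, then reacted 2 h at room temperature with 500 nM biotin-H3K9 peptide and 20 µM SAM. Monomethyl-H3K9 detected by AlphaScreen using anti-H3K9me1 antibody.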
VDR inhibitor: Inhibitors of the vitamin D receptor (VDR): qHTS; Potency, µM, hits mostly inhibitors; VDR-SRC2-3 peptide fluorescence polarization, 2 h; 400,000 compounds, 0.93% hits
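Signal is fluorescence polarization, reporting how far test compounds block the interaction of VDR with the SRC2-3 coregulator peptide after a 2 h room-temperature incubation.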
A number is an active result; i = inactive; ? = inconclusive; nt = not tested or not shown; [ ] = another dose, or the depositor's remark. The call rests on the fitted dose curve; in most records, active means well fitted curve in the direction sought with a large enough effect; inconclusive means small, poorly fitted or top-dose-only effect, or another doubt; inactive means no such curve, though single readings can be large; an effect the other way counts as inactive or inconclusive.

SMILES	Glioma ERSR ind	ALOX12 inh	Sfp PPTase inh	G9a block	VDR inhibitor
O=C(CCC1CCCN(C(=O)c2ccc3c(c2)OCO3)C1)NCc1ccccc1Cl (stereo not given)	nt	i	nt	nt	nt
CCOc1cc(C(=O)NCC(c2ccc(N(C)C)cc2)N2CCOCC2)cc(OCC)c1OCC (stereo not given)	i	i	nt	i[12.7 µM]	i
Fc1ccc(NC(=S)Nc2cccc3cnccc23)cc1	i	i	2.82µM	35.5µM	i
COc1ccc(S(=O)(=O)NCc2ccc3c(c2)cc(C)n3C)cc1	i	i	i	71µM	i
CCN1CCN(c2nc(Nc3ccc(C)cc3)c3nccnc3n2)CC1	nt	i	nt	nt	nt
O=C1c2ccccc2C(=O)c2c1cccc2N1CCCC1	i	i	i	4µM	i
CC(C)(C)OC(=O)COc1ccc2cc(-c3ccccc3)c(=O)oc2c1	nt	i	nt	nt	nt
Nc1ccc(/C=C/c2ccc([N+](=O)[O-])cc2)cc1	nt	i	nt	nt	nt
Cc1cc(C(=O)c2cccs2)c(N)s1	i	?	50.1µM	39.8µM	?
Cn1c(SCC(=O)N2c3ccccc3Sc3ccc(Cl)cc32)nnc1-c1ccco1	i	i	i	?	i
Cc1cccc(Nc2nc(-c3ccncc3)cs2)c1	i	i	i	?	i
CCC(=O)c1sc(Nc2ccc(Cl)cc2C)nc1N	nt	i	nt	nt	nt
COc1ccc(-c2cc(N3CCCN(C(=O)c4ccc5[nH]ccc5c4)CC3)n[nH]2)cc1	nt	i	nt	nt	nt
COc1ccccc1Oc1c(C)oc2cc(OCC(=O)Nc3ccccc3F)ccc2c1=O	nt	i	nt	nt	nt
Cc1ccc(NC(=O)Cn2c(CCC(=O)O)ccc2-c2cccs2)cc1	i	?	25µM	i	i
Cc1ccc(C(=O)N(Cc2ccc(N(C)C)cc2)CC2CCCO2)cc1 (stereo not given)	i	i	nt	13µM	i
O=C(Oc1ccc(-c2cnc3ccccc3n2)cc1)c1cc([N+](=O)[O-])ccc1Cl	i	i	i	28µM	i
COc1ccc(C(=O)CSc2nnc(-c3ccco3)n2C)cc1	i	i	i	i	i
CCc1ccccc1NC(=O)CN1CCN(C(=O)c2oc3ccccc3c2C)CC1	nt	i	nt	nt	nt
COC(=O)c1ccc(OC(=O)c2ccc(OC)c(Br)c2)cc1	nt	i	nt	nt	nt
Cc1ccc(CSCC2Nc3ccc(C(=O)N4CCN(c5cccc(C)c5)C(C)C4)cc3NC2=O)cc1 (stereo not given)	nt	nt	50.1µM	7.08µM	nt
Cc1cc(C)nc(SCC(=O)Nc2ccc(S(=O)(=O)Nc3ncccn3)cc2)n1	i	i	13µM	nt	i
COC(=O)CSc1nc(-c2ccc(C)cc2)c2c(c1C#N)CCCC2	i	i	?	i[2.33 µM]	i
NC1=NC(c2cccc(Oc3ccccc3)c2)n2c(nc3ccccc32)N1 (stereo not given)	nt	i	nt	nt	nt
CCc1ccc(NC(=O)Cn2c(-c3ccc(F)cc3)nc(C)c(CCO)c2=O)cc1	nt	i	nt	nt	nt
SMILES	Glioma ERSR ind	ALOX12 inh	Sfp PPTase inh	G9a block	VDR inhibitor
O=C(NC1CCS(=O)(=O)C1)C1CCN(C2=NS(=O)(=O)c3ccccc32)CC1 (stereo not given)	nt	i	nt	nt	nt
Cc1ccc(S(=O)(=O)/N=C/c2cccs2)cc1	nt	i	nt	nt	nt
CC(C)C(=O)Nc1sc2c(c1C#N)CCCCC2	i	?	32µM	i	i
COc1ccc(OC)c(/C=N/NC(=O)CCN2CCN(C(c3ccccc3)c3ccccc3)CC2)c1	i	i	i	10µM	i
CC(=O)N1CCN(c2nc(-c3ccccc3)c3ccccc3n2)CC1	nt	i	nt	nt	nt
OC(COc1ccc(Oc2ccccc2)cc1)CN1CCN(c2ncccn2)CC1 (stereo not given)	nt	i	nt	nt	nt
Cc1ccc(C)n1C1C(=O)N(C)c2ccccc21 (stereo not given)	nt	i	nt	nt	nt
CCN(CC)c1ccc(Nc2cc3n(c(=O)n2)CCc2cc(OC)c(OC)cc2-3)cc1	i	?	i	20µM	i
CC(=O)Nc1ccc(S(=O)(=O)N2CCN3CCCC3C2)cc1 (stereo not given)	i	i	i	79.4µM	i
CCSc1nc2c(c(=O)[nH]c(=O)n2C)n1CC(O)COc1ccccc1C (stereo not given)	i	?	?	16µM	i
CC(=O)c1ccc(N2Cc3ccccc3C2=NC(=O)c2cccs2)cc1	i	i	i	i	i
COc1ccc(C(=C2C(=O)Nc3ccccc32)c2ccc(OC)cc2)cc1	i	nt	i	nt	i
COc1c(F)c(F)c(C(=O)Nc2ccc(N3CCN(Cc4ccccc4)CC3)cc2)c(F)c1F	i	?	i	17.8µM	i
Cc1cc(/C=C2\SC(N)=NC2=O)c(C)n1-c1ccccc1	i	i	50µM	?	i
CCc1cccc(OCCCCNCCO)c1	i	?	i	10µM	i
COc1ccc(C(=O)Nc2ccc(N(C)Cc3ccccc3)c(C(=O)O)c2)cc1	i	?	nt	i	i
COc1ccc(OC)c(NC(=O)CCN2CCN(Cc3ccccc3)CC2)c1	i	?	i	50µM	i
Cc1cccc2cc3c(N)c(C(=O)N4CCOCC4)sc3nc12	i	25µM	?	?	i
CN(CC(=O)N(C)c1c(N)n(Cc2ccccc2)c(=O)[nH]c1=O)Cc1ccccc1F	nt	i	nt	nt	nt
C#CCNC(=O)c1csc(-c2ccc(C)cc2)n1	nt	i	nt	nt	nt
O=C(/C(=C\c1ccccc1)c1nc2ccccc2[nH]1)c1ccc(Cl)cc1	i	i	i	i	?
O=C(CCC1NC(=O)N(CCc2c[nH]c3ccc(F)cc23)C1=O)Nc1ccccc1 (stereo not given)	nt	i	nt	nt	nt
N#CC(c1nc2ccccc2nc1N1CCCC1)S(=O)(=O)c1cccs1 (stereo not given)	i	?	50µM	13µM	i
COc1cc(NC(=S)N[C@H]2CO[C@H]3[C@@H]2OC[C@H]3OC(=O)Nc2ccccc2)cc(OC)c1	nt	i	nt	nt	nt
Cc1cc(=O)n(CC(=O)Nc2ccc(C(C)C)cc2)c(N2CCN(c3ccccc3)CC2)n1	nt	i	nt	nt	nt
COc1ccc(F)cc1CN(C)CC(=O)N1c2ccccc2NC(=O)CC1C (stereo not given)	nt	i	nt	nt	nt
O=C(Nc1ccc2c(c1)OCCO2)c1cnc2n(c1=O)CCS2	i	?	i	50.1µM	i
N#Cc1ccc(CN2CC[C@H](c3nnc(-c4ccccc4)o3)C2)cc1	nt	i	nt	nt	nt
Cc1[nH]c2nc3ccccc3n2c(=O)c1Cc1ccccc1Cl	nt	i	nt	nt	nt
CC/C(=N\NC(=O)Cc1ccc(Br)cc1)c1cccs1	i	i	i	56µM	i

Screening data as filed in PubChem.
